In all, about 140,000 sequences were measured (“enrichment ratio after two sorts for PhoP signalling”: median about 0, highest 2% from about 11 on). For the sample, the highest values were picked, then their nearest neighbours and some sequences at random.
B1: PhoQ; a variant is named by its letters at X, in order, P23837 (parent)
chain: MKKLLRLFFPLSLRVRFLLATAAVVLVLSLAYGMVALIGYSVSFDKTTFRLLRGESNLFYTLAKWENNKLHVELPENIDKQSPTMTLIYDENGQLLWAQRDVPWLMKMIQPDWLKSNGFHEIEADVNDTSLLLSGDHSIQQQLQEVREDDDDAEMTHSVAVNVYPATSRMPKLTIVVVDTIPVELKSSYMVWSWFIYVLSANLLLVIPLLWVAAWWSLRPIEALAKEVRELEEHNRELLNPATTRELTSLVRNLNRLLKSERERYDKYRTTLTDLTHSLKTPLXXLQXXLRSLRSEKMSVSDAEPVMLEQISRISQQIGYYLHRASMRGGTLLSRELHPVAPLLDNLTSALNKVYQRKGVNISLDISPEISFVGEQNDFVEVMGNVLDNACKYCLEFVEISARQTDEHLYIVVEDDGPGIPLSKREVIFDRGQRVDTLRPGQGVGLAVAREITEQYEGKIVAGESMLGGARMEVIFGRQHSAPKDE

Variants of: B1
Assay: enrichment ratio after two sorts for PhoP signalling (ratio (wild type AVST 3.29)); higher = more functional
Settings: with PhoP (E. coli)

Variant | enrichment ratio
EIPN | ≤ 0.25
PESG | ≤ 0.25
TESG | 24.9
MRSG | ≤ 0.25
TESN | 20.2
SRSG | ≤ 0.25
QESN | 5.1
NESG | ≤ 0.25
SLSG | 11.8
QESG | 6.03
MESN | 7.39
MESG | 15.7
PLSG | ≤ 0.25
GKLS | ≤ 0.25
SVRW | ≤ 0.25
RDAA | ≤ 0.25
KNCK | ≤ 0.25
VGMN | ≤ 0.25
HWYH | ≤ 0.25
IYMC | ≤ 0.25
EKVI | ≤ 0.25
HFDW | ≤ 0.25
HAFN | ≤ 0.25
EAES | ≤ 0.25

Variant | enrichment ratio
KYSG | ≤ 0.25
SCSG | 20.2
AKSG | 5.13
AESN | 11
FCSG | ≤ 0.25
SESG | 28.9
AESG | 25.4
SQSG | 6.12
STSG | 8.56
LITF | ≤ 0.25
ATGN | 3.43
TGVC | 16.8
SNCH | 7.35
SNWR | ≤ 0.25
SNVG | 3.21
HEMI | 12.7
SLVC | ≤ 0.25
HEMV | ≤ 0.25
GGVC | ≤ 0.25
SNVC | 11.5
SNMH | 11.9
PGVC | ≤ 0.25
HEMR | ≤ 0.25
ANPD | ≤ 0.25

Variant | enrichment ratio
TGHW | ≤ 0.25
KVMG | ≤ 0.25
IFMF | ≤ 0.25
WNFI | ≤ 0.25
ILYP | ≤ 0.25
PDCM | ≤ 0.25
SNFE | ≤ 0.25
GIVC | 4.3
SNMS | 12
SNMA | 7.05
SNMG | 12.5
GNVG | 2.06
GNVC | 11.6
SNHE | ≤ 0.25
SNMD | 1.49
SNMW | 3.59
SNME | 14.4
SNLW | 7.18
YALF | 3.8
PCNL | ≤ 0.25
QLCD | ≤ 0.25
TKMD | 0.263
FIAQ | ≤ 0.25
FTMY | 4.04

Variant | enrichment ratio
RWMS | ≤ 0.25
SLMF | 2.69
SQCV | 6.68
WQCV | ≤ 0.25
HEMF | ≤ 0.25
HEPH | ≤ 0.25
SNMF | 19.4
SNCV | 14.2
GYMF | ≤ 0.25
HEVN | ≤ 0.25
GIMF | 6.62
GNMF | 15.2
HEPN | 18.8
EGYW | ≤ 0.25
FYIV | ≤ 0.25
VIWQ | ≤ 0.25
NEFL | ≤ 0.25
HMPY | ≤ 0.25
RMDS | ≤ 0.25
WDAC | ≤ 0.25
ILVT | ≤ 0.25
GQDA | ≤ 0.25
SNLS | 11.5
SNMR | 1.49

Variant | enrichment ratio
SNLT | 7.56
SRLI | 6.88
SNMV | 18.5
TPLI | ≤ 0.25
SNYV | 0.433
SNMI | 19.8
SNLI | 11.3
SNVA | 6.33
SNIV | 9.73
SNLA | 6.53
PWPK | ≤ 0.25
GTKI | ≤ 0.25
MYMW | ≤ 0.25
HSYK | ≤ 0.25
GPQG | ≤ 0.25
KMHW | ≤ 0.25
GDTD | ≤ 0.25
DSIT | ≤ 0.25
NPMD | ≤ 0.25
WFPK | ≤ 0.25
QDRV | ≤ 0.25
DPTF | ≤ 0.25
PMYV | ≤ 0.25
VTLQ | 11.3

Variant | enrichment ratio
FTLQ | 6.79
VYLQ | ≤ 0.25
TTLQ | 10.7
QPLQ | ≤ 0.25
YTLQ | 12.8
GYLQ | ≤ 0.25
GTLQ | 15.2
VFLQ | ≤ 0.25
SQPR | ≤ 0.25
IAGV | ≤ 0.25
HKDW | ≤ 0.25
GERY | ≤ 0.25
SAVR | ≤ 0.25
MMAP | ≤ 0.25
RAVP | ≤ 0.25
WSVY | ≤ 0.25
STPW | ≤ 0.25
SLNG | 0.339
SING | 13.7
TING | 13.9
WLTG | ≤ 0.25
SIMG | 13.2
KYNG | ≤ 0.25
KYMG | ≤ 0.25

Variant | enrichment ratio
SIGG | 6.86
RING | ≤ 0.25
PLTG | ≤ 0.25
NING | ≤ 0.25
SLTG | 12.5
DHDM | ≤ 0.25
DCPT | ≤ 0.25
ELTP | ≤ 0.25
IKSW | ≤ 0.25
GMDV | ≤ 0.25
TNRI | ≤ 0.25
SCYN | ≤ 0.25
YRVE | ≤ 0.25
STTG | 7.62
SSTG | 12.4
SFTG | 5.29
SITG | 16.2
SQTG | 9.26
KYTG | ≤ 0.25
LIWW | ≤ 0.25
TSIP | ≤ 0.25
IDFC | ≤ 0.25
QELP | ≤ 0.25
KSAS | ≤ 0.25

Variant | enrichment ratio
RGAS | ≤ 0.25
TDAS | 11.6
CSAS | 36.6
NGAS | 0.365
TGAS | 14
CSAT | ≤ 0.25
KDAS | ≤ 0.25
ADAS | ≤ 0.25
PRQF | ≤ 0.25
AFYG | ≤ 0.25
EQHW | ≤ 0.25
ESQM | ≤ 0.25
WSTG | ≤ 0.25
PICR | ≤ 0.25
QESA | ≤ 0.25
NESQ | ≤ 0.25
TESA | 11.7
NESA | ≤ 0.25
MESI | 12.5
TESQ | 22.8
MCSI | 12.5
MMSI | 8.62
MCSK | ≤ 0.25
QESI | 7.8

Variant | enrichment ratio
QESQ | ≤ 0.25
MQSI | ≤ 0.25
HEMY | ≤ 0.25
TSHA | 3
IPQD | ≤ 0.25
HTSR | ≤ 0.25
FRDI | ≤ 0.25
TEQS | 7.71
GWCG | ≤ 0.25
TLDG | ≤ 0.25
PGHR | ≤ 0.25
TESK | 6.64
TESR | 6.55
TESI | 13.5
QGNK | ≤ 0.25
RDYI | ≤ 0.25
QMSV | 10.5
KCGN | ≤ 0.25
TGGN | 13.9
QPGN | ≤ 0.25
NSGN | ≤ 0.25
THGN | ≤ 0.25
LTGN | ≤ 0.25
KSGN | ≤ 0.25

Variant | enrichment ratio
FFGN | ≤ 0.25
QGGN | 14.7
TSGN | 14.9
YTGN | ≤ 0.25
TTGN | 21.9
TNRW | ≤ 0.25
LWKV | ≤ 0.25
IVDK | ≤ 0.25
EHTD | ≤ 0.25
NKKA | ≤ 0.25
MHGI | ≤ 0.25
QKAH | ≤ 0.25
KQVW | ≤ 0.25
ECVR | ≤ 0.25
KPPV | ≤ 0.25
KAGN | ≤ 0.25
MCGN | 16.3
MEGN | 10.8
MMGN | ≤ 0.25
MAGN | 13.5
NAGN | ≤ 0.25
WWPI | ≤ 0.25
DCFD | ≤ 0.25
MIYF | 24.3

Variant | enrichment ratio
MILQ | 14
MDYF | ≤ 0.25
MTYF | 7.02
MIAD | ≤ 0.25
MIYI | 24.3
MITA | ≤ 0.25
MKAA | ≤ 0.25
MIFA | ≤ 0.25
MELQ | 3.81
MIAA | 11.7
MIWI | 3.74
KCES | ≤ 0.25
FVYA | ≤ 0.25
FGWI | ≤ 0.25
LDYV | ≤ 0.25
DLSC | ≤ 0.25
IAQI | ≤ 0.25
MILY | 0.599
MIYH | 7.94
MIGH | 18.2
MISK | ≤ 0.25
MIFC | ≤ 0.25
MILA | 1.31
MIMF | 0.51

Variant | enrichment ratio
MITI | 14.6
MIHF | 3.77
MIGF | 11.9
MISC | 23
MITH | ≤ 0.25
NIWL | ≤ 0.25
WCMF | ≤ 0.25
KFLW | ≤ 0.25
SFFA | ≤ 0.25
IEDQ | ≤ 0.25
TAFY | 2.48
RVSG | ≤ 0.25
LAEY | ≤ 0.25
GIVQ | 2.03
MSAQ | 9.85
MITV | 17.2
MIMV | ≤ 0.25
MILT | ≤ 0.25
MIWV | ≤ 0.25
MIAQ | 14.7
MFAQ | ≤ 0.25
MIFT | ≤ 0.25
MIAT | 12.1
HFIN | ≤ 0.25

Variant | enrichment ratio
LDFC | ≤ 0.25
MDHH | ≤ 0.25
PDDC | ≤ 0.25
IFMI | ≤ 0.25
WEFI | ≤ 0.25
NHNC | ≤ 0.25
NGNC | ≤ 0.25
KSNC | ≤ 0.25
THNC | 11.9
KCNC | ≤ 0.25
SNNC | 18.6
TCNC | 14.3
TGNC | 61.8
SHNC | 0.752
STNC | ≤ 0.25
RGNC | ≤ 0.25
SLNC | ≤ 0.25
SIFT | ≤ 0.25

Source: a collection of fitness landscapes (doi:10.1126/science.1257360)
